# Results from PubChem BioAssay AID1159580 (chemical genetic matrix, 2015).
# Where “and” joins values, the source holds several entries; their conditions need not be identical. Equal values may be shown once. Screen size: about 5,500 compounds; about 2,000 (36%) were called active. Not shown: some 18% with an inconclusive outcome. The list shows a part of the results. Unmarked numbers belong to inactive results. Cut-off read from the data, not from the text of the source: active = normalized growth mostly below about 0.91 (no sharp cut-off); inconclusive = no clear call, values can overlap the other calls; inactive = mostly above about 0.92.
# Assay: chemical genetic growth profiling, strain panel (AID 1159580);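 note: tested at 20 µM; growth read once vehicle control cultures reached saturation at 30 °C; 1 = growth at the plate median or of vehicle wells; lower values mean less growth of the strain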
# Settings: S. cerevisiae deletion strains, growth OD
smiles,measurement,setting,value
CC(=O)N1CCN(c2ccc(OCC3CO[C@](Cn4ccnc4)(c4ccc(Cl)cc4Cl)O3)cc2)CC1 (stereo partly drawn),normalized growth,"locus YAL021C, strain ccr4, stronger effect = lower value",0.196 (active)
same,normalized growth,"locus YAL026C, strain drs2, stronger effect = lower value",0.0754 (active)
same,normalized growth,"locus YAL030W, strain snc1, stronger effect = lower value",0.0875 (active)
same,normalized growth,"locus YBL061C, strain skt5, stronger effect = lower value",0.0954 (active)
same,normalized growth,"locus YBR009C, strain hhf1, stronger effect = lower value",0.0917 (active)
same,normalized growth,"locus YBR021W, strain FUR4, stronger effect = lower value",0.163 (active)
same,normalized growth,"locus YBR023C, strain chs3, stronger effect = lower value",0.0942 (active)
same,normalized growth,"locus YBR171W, strain sec66, stronger effect = lower value",0.162 (active)
same,normalized growth,"locus YBR229C, strain ROT2, stronger effect = lower value",0.124 (active)
same,normalized growth,"locus YBR231C, strain swc5, stronger effect = lower value",0.0937 (active)
same,normalized growth,"locus YBR279W, strain paf1, stronger effect = lower value",0.0988 (active)
same,normalized growth,"locus YCL011C, strain gbp2, stronger effect = lower value",0.0885 (active)
same,normalized growth,"locus YCL016C, strain dcc1, stronger effect = lower value",0.102 (active)
same,normalized growth,"locus YCL029C, strain bik1, stronger effect = lower value",0.087 (active)
same,normalized growth,"locus YCL061C, strain MRC1, stronger effect = lower value",0.0977 (active)
same,normalized growth,"locus YCL069W, strain vba3, stronger effect = lower value",0.0793 (active)
same,normalized growth,"locus YCR088W, strain abp1, stronger effect = lower value",0.111 (active)
same,normalized growth,"locus YDL005C, strain med2, stronger effect = lower value",0.327 (active)
same,normalized growth,"locus YDL035C, strain GPR1, stronger effect = lower value",0.0672 (active)
same,normalized growth,"locus YDL040C, strain nat1, stronger effect = lower value",0.113 (active)
same,normalized growth,"locus YDL074C, strain BRE1, stronger effect = lower value",0.157 (active)
same,normalized growth,"locus YDL101C, strain DUN1, stronger effect = lower value",0.086 (active)
same,normalized growth,"locus YDL134C, strain PPH21, stronger effect = lower value",0.0637 (active)
same,normalized growth,"locus YDL185W, strain tfp1, stronger effect = lower value",0.542 (active)
same,normalized growth,"locus YDL192W, strain arf1, stronger effect = lower value",0.156 (active)
same,normalized growth,"locus YDR001C, strain nth1, stronger effect = lower value",0.105 (active)
same,normalized growth,"locus YDR069C, strain doa4, stronger effect = lower value",0.228 (active)
same,normalized growth,"locus YDR101C, strain arx1, stronger effect = lower value",0.101 (active)
same,normalized growth,"locus YDR137W, strain rgp1, stronger effect = lower value",0.449 (active)
same,normalized growth,"locus YDR150W, strain NUM1, stronger effect = lower value",0.0966 (active)
same,normalized growth,"locus YDR159W, strain sac3, stronger effect = lower value",0.135 (active)
same,normalized growth,"locus YDR162C, strain NBP2, stronger effect = lower value",0.0614 (active)
same,normalized growth,"locus YDR195W, strain ref2",0.254 (active)
same,normalized growth,"locus YDR297W, strain sur2, stronger effect = lower value",0.1 (active)
same,normalized growth,"locus YDR318W, strain mcm21, stronger effect = lower value",0.0866 (active)
same,normalized growth,"locus YDR334W, strain swr1, stronger effect = lower value",0.0914 (active)
same,normalized growth,"locus YDR335W, strain msn5, stronger effect = lower value",0.101 (active)
same,normalized growth,"locus YDR388W, stronger effect = lower value",0.0742 (active)
same,normalized growth,"locus YDR392W, strain spt3, stronger effect = lower value",0.106 (active)
same,normalized growth,"locus YDR502C, strain sam2, stronger effect = lower value",0.0927 (active)
same,normalized growth,"locus YEL003W, strain gim4, stronger effect = lower value",0.0768 (active)
same,normalized growth,"locus YEL037C, strain rad23, stronger effect = lower value",0.129 (active)
same,normalized growth,"locus YEL061C, strain CIN8 (second series), stronger effect = lower value",0.084 (active)
same,normalized growth,"locus YEL061C, strain CIN8, stronger effect = lower value",0.0807 (active)
same,normalized growth,"locus YER015W, strain faa2, stronger effect = lower value",0.0977 (active)
same,normalized growth,"locus YER016W, strain bim1, stronger effect = lower value",0.0966 (active)
same,normalized growth,"locus YER110C, stronger effect = lower value",0.129 (active)
same,normalized growth,"locus YER111C, strain swi4, stronger effect = lower value",0.123 (active)
same,normalized growth,"locus YER155C, strain BEM2 (second series), stronger effect = lower value",0.329 (active)
same,normalized growth,"locus YER155C, strain BEM2, stronger effect = lower value",0.0986 (active)
same,normalized growth,"locus YER167W, strain BCK2, stronger effect = lower value",0.064 (active)
same,normalized growth,"locus YFR010W, strain ubp6, stronger effect = lower value",0.302 (active)
same,normalized growth,"locus YGL078C, strain dbp3, stronger effect = lower value",0.908 (active)
same,normalized growth,"locus YGL086W, strain mad1, stronger effect = lower value",0.0803 (active)
same,normalized growth,"locus YGL167C, strain pmr1, stronger effect = lower value",0.191 (active)
same,normalized growth,"locus YGL173C, strain kem1, stronger effect = lower value",0.226 (active)
same,normalized growth,"locus YGL227W, strain vid30, stronger effect = lower value",0.0914 (active)
same,normalized growth,"locus YGL240W, strain doc1, stronger effect = lower value",0.166 (active)
same,normalized growth,"locus YGL248W, strain PDE1, stronger effect = lower value",0.0653 (active)
same,normalized growth,"locus YGL253W, strain hxk2, stronger effect = lower value",0.0717 (active)
same,normalized growth,"locus YGR078C, strain PAC10, stronger effect = lower value",0.0678 (active)
same,normalized growth,"locus YGR135W, strain pre9, stronger effect = lower value",0.0918 (active)
same,normalized growth,"locus YGR229C, strain SMI1, stronger effect = lower value",0.0729 (active)
same,normalized growth,"locus YGR252W, strain gcn5, stronger effect = lower value",0.213 (active)
same,normalized growth,"locus YHR013C, strain ard1, stronger effect = lower value",0.139 (active)
same,normalized growth,"locus YHR027C, strain rpn1, stronger effect = lower value",0.174 (active)
same,normalized growth,"locus YHR030C, strain SLT2, stronger effect = lower value",0.0646 (active) and 0.118 (active)
same,normalized growth,"locus YHR079C, strain IRE1 (second series), stronger effect = lower value",0.0993 (active)
same,normalized growth,"locus YHR079C, strain IRE1, stronger effect = lower value",0.155 (active)
same,normalized growth,"locus YHR094C, strain hxt1, stronger effect = lower value",0.0943 (active)
same,normalized growth,"locus YHR129C, strain ARP1, stronger effect = lower value",0.0814 (active)
same,normalized growth,"locus YHR142W, strain chs7, stronger effect = lower value",0.0981 (active)
same,normalized growth,"locus YHR200W, strain rpn10, stronger effect = lower value",0.133 (active)
same,normalized growth,"locus YIL066C, strain RNR3, stronger effect = lower value",0.0659 (active)
same,normalized growth,"locus YIL073C, strain SPO22, stronger effect = lower value",0.202 (active)
same,normalized growth,"locus YIL125W, strain kgd1, stronger effect = lower value",0.964
same,normalized growth,"locus YIR030C, strain dcg1, stronger effect = lower value",0.0973 (active)
same,normalized growth,"locus YJL092W, strain hpr5, stronger effect = lower value",0.093 (active)
same,normalized growth,"locus YJL095W, strain BCK1 (second series), stronger effect = lower value",0.0703 (active)
same,normalized growth,"locus YJL095W, strain BCK1, stronger effect = lower value",0.0666 (active) and 0.127 (active)
same,normalized growth,"locus YJL115W, strain asf1, stronger effect = lower value",0.113 (active)
same,normalized growth,"locus YJL129C, strain trk1, stronger effect = lower value",0.117 (active)
same,normalized growth,"locus YJL134W, strain LCB3, stronger effect = lower value",0.0818 (active)
same,normalized growth,"locus YJL154C, strain vps35, stronger effect = lower value",0.123 (active)
same,normalized growth,"locus YJL164C, strain tpk1, stronger effect = lower value",0.0872 (active)
same,normalized growth,"locus YJL166W, strain qcr8, stronger effect = lower value",0.0816 (active)
same,normalized growth,"locus YJL168C, strain set2, stronger effect = lower value",0.0995 (active)
same,normalized growth,"locus YJL187C, strain SWE1 (second series), stronger effect = lower value",0.0726 (active)
